SMILES strings stand for the structures. Screen size: about 2,400 compounds; about 1,900 (79%) were called active.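 How the source made its calls: active means inhibition above the mean of all tested compounds plus 3 SD (cut at about 3% in these data); inactive means the rest.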 So high a share suggests a set chosen from earlier hits. Not all results are given here.

The assay in a line: SF-1 AF-2 mutant transactivation artefacts – cell-based, luminescence, counter-screen for DAX1 inhibitor project (AID 652136).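 Further: 0% = DAX-1 transfected cells with DMSO and 100% = cells without DAX-1 with DMSO.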 Conditions: HEK293 StAR-luciferase, SF-1 AF2 mutant, at 6.8 µM, hits give high values. On the technique in general: The purpose of a counterscreen is to sort out artefacts and off-target activity.
For the compound `O=C(c1cnn2ccccc12)N1CCc2ccccc21`, the inhibition (usually the relative decrease from the control value, in per cent) was 6.23% (active).
Turning to `C=CCn1c(SCC(=O)Nc2ccc(NC(C)=O)cc2)nc2sc(C)c(C)c2c1=O`, the inhibition is -2.48% (inactive).
Turning to `CC(C)(C)c1csc(NC2=NS(=O)(=O)c3ccccc32)n1`, the inhibition is 7.77% (active).
As to `O=c1oc(/C=C/c2ccccc2)nc2ccccc12`, the inhibition was 7.24% (active).
For `COc1ccccc1-c1cc(C(=O)N2CCCCC2)no1`, the inhibition was 7.48% (active).
The same measure for `O=C(Nc1ccc(NC(=O)c2cccs2)cn1)c1ccco1`: 6.87% (active); for `Nc1ccc(C(=O)Nc2ccccc2N)cc1`: 42.6% (active).
With `CC(C)c1ccc(Nc2nnc(SCC(=O)c3nnc(-c4ccccc4)o3)s2)cc1`, the inhibition is 5.91% (active).
Turning to `COc1ccc2nc(-c3ccccn3)ccc2c1`, the inhibition was 5.03% (active).
On to `Cc1cc(N)n2nc(-c3ccc(C(C)(C)C)cc3)cc2n1`, for which the inhibition was 8.64% (active).
The same measure for `O=C(Nc1ncccc1O)c1ccc(S(=O)(=O)N2CCCC2)cc1`: 5.53% (active).
To `CC1CCN(CCCNC(=O)CN2C(=O)CSc3ccc(S(=O)(=O)N4CCCCC4)cc32)CC1` belongs 1.65% (inactive); to `CC(=O)Nc1cccc(C(=O)OCC(=O)c2ccc3c(c2)OCO3)c1`, 5.14% (active); to `O=C(NCC1(N2CCCCC2)CCCCC1)c1ccc(NS(=O)(=O)c2ccc(F)cc2)cc1`, 6.24% (active).
The same measure for `CC(C)c1ccc(C=NNc2ccc([N+](=O)[O-])cn2)cc1`: 7.98% (active).
On to `C/C(=N\NC(=O)c1ccccc1F)c1ccccn1`, for which the inhibition is -9.06% (inactive).
Take `CCN(CC(=O)Nc1c(F)cccc1F)C(=O)c1cnc(C)cn1`: the inhibition is 0.25% (inactive).
Regarding `CNCC(O)c1ccc(O)c(O)c1` (configuration not stated), the inhibition is -2.85% (inactive).
To `Cc1cc(OCc2cc(C(=O)NCc3cc(C(C)C)no3)no2)cc(C)c1Cl` belongs 3.41% (active); to `Cc1ccc(-c2nc3ccc(Br)cn3c2Cc2ccccc2C(F)(F)F)cc1`, 3.81% (active); to `COc1ccc(/C=C/C(=O)Nc2ccc(C34CC5CC(CC(O)(C5)C3)C4)cc2)cc1OC`, -4.01% (inactive).
On to `COc1ccc2nc(SCc3ccccc3)nc(C)c2c1`, for which the inhibition is 8.35% (active).
On to `COc1ccc(OCc2cc(C(=O)N3CCCC3)no2)c2ccccc12`, for which the inhibition was 6.26% (active).
For the compound `Cn1ccnc1SCC(=O)Nc1ccc2c(c1)OCCO2`, the inhibition was 5.39% (active).
As to `CCOc1ccc(S(=O)(=O)Nc2cccc(C(=O)NCC3(N4CCCCC4)CCCCC3)c2)cc1`, the inhibition is 5.11% (active).
Take `O=C(Nc1ncccc1O)c1ccc(C(=O)c2ccccc2)cc1`: the inhibition is 35.8% (active).
With `c1ccc2[nH]c(-c3nc4ccccc4[nH]3)nc2c1`, the inhibition was 8.74% (active).
Consider `CCOC(=O)c1c(S(=O)(=O)Nc2ccc(CN3CCC(C)CC3)cc2)c(C)n(C)c1C`, for which the inhibition is 1.43% (inactive).
The same measure for `CCOc1cccc(/C=C/c2ccc3ccccc3n2)c1OC(C)=O`: 2.8% (inactive); for `COc1ccc(-c2cn3ccsc3n2)cc1`: 6.15% (active); for `COC(=O)c1sc(NC(=O)c2ccc(OC)cc2OC)nc1C`: 3.15% (active).
Take `O=[N+]([O-])c1ccc2oc(-c3cccc(O)c3)nc2c1`: the inhibition is 8.65% (active).
To `Cc1nc(NC(=O)c2ccc3c(c2)OCCO3)ccc1Br` belongs 7.07% (active); to `COc1cc(OC)c(C(=O)NNC(=O)c2ccc(NS(=O)(=O)c3cccs3)cc2)cc1OC`, -0.43% (inactive); to `CCCc1cc(C(=O)Nc2ccc(Cl)cn2)cs1`, 6.47% (active).
In the case of `Clc1ccc(Nc2nc(-c3cccs3)cs2)nc1`, the inhibition was 7.52% (active).
For the compound `OC(c1ccccc1)c1nc(-c2cnc3ccccc3c2)cs1` (configuration not stated), the inhibition was 6.87% (active).
In the case of `Cc1nn(-c2ccc([N+](=O)[O-])cc2)c(N)c1-c1ccccc1`, the inhibition was 6.97% (active).
Consider `O=C(Nc1ccc2c(c1)CCC2)c1ccc(Br)s1`, for which the inhibition is 5.35% (active).
Consider `NS(=O)(=O)c1ccc2nc(NC(=O)C3=COCCO3)sc2c1`, for which the inhibition is 5.19% (active).
`COc1ccccc1Cc1c(-c2ccc(F)cc2)nc2ccc(C)cn12`: the inhibition was 3.36% (active).
As for `O=C(NCCc1ccc(F)cc1)c1ccc2nccnc2c1`, the inhibition was 8.87% (active).
For `COc1cccc(/C=C/C(=O)Nc2ccc3c(c2)OCCO3)c1`, the inhibition was 3.61% (active).
In the case of `COc1ccc(CCNC(=O)COC(=O)Cc2ccccc2F)cc1`, the inhibition is -0.5% (inactive).
Regarding `Cc1ccccc1OCC(=O)Nc1ccc2c(c1)ncn2C`, the inhibition was 5.06% (active).
On to `O=C(c1cnn(-c2ccc(Cl)cc2)c1)c1ccccc1O`, for which the inhibition was 7.41% (active).
As to `NC(=O)CSc1nnc(NC(=O)c2ccc3ccccc3c2)s1`, the inhibition was 7.69% (active).
On to `Cc1ccc(N/C=C/C(=O)c2ccccc2)cc1C`, for which the inhibition was 4.16% (active).
To `O=C(CCc1ccccc1)Nc1ncc([N+](=O)[O-])s1` belongs 1.92% (inactive).
In the case of `CCSc1nnc(NC(=O)c2ccc(C)cc2)s1`, the inhibition was 6.21% (active).
Turning to `O=C(Nc1ncccc1O)c1ccc(S(=O)(=O)N2CCCCCC2)cc1`, the inhibition was 2.43% (inactive).
`COc1ccc(C(=O)NCC[N+](C)(C)C)cc1`: the inhibition is 1.97% (inactive).
`O=C(N/N=C\C1CC=CCC1)c1ccc(Br)o1` (configuration not stated): the inhibition was 0.2% (inactive).
To `COc1ccccc1CCC(=O)OCC(=O)N1CCN(S(=O)(=O)c2ccc(C)cc2C)CC1` belongs 1.55% (inactive); to `CCc1ccc2oc(-c3ccc(N)cc3)nc2c1`, 4.11% (active).
Regarding `Cc1cc(C)c(C)c(S(=O)(=O)N2CCN(C(=O)c3ccc4c(=O)n5c(nc4c3)CCC5)CC2)c1C`, the inhibition is -0.34% (inactive).
To `Cc1ccc(C(=O)NNC(=O)c2ccc3c(c2)OCCO3)cc1` belongs 2.35% (inactive).
With `O=C(O)c1ccc(N/N=C/c2cn(-c3ccccc3)nc2-c2cccs2)cc1`, the inhibition is 6.77% (active).
On to `CC(=O)Nc1cccc(-c2csc(Nc3cccc(C)n3)n2)c1`, for which the inhibition is 8.58% (active).
Consider `S=C(c1ccc(-c2ccccc2)o1)N1CCCCC1`, for which the inhibition was 5.47% (active).
Regarding `CN(C(=O)c1cc2c(=O)n3ccccc3nc2s1)C1CCCCC1`, the inhibition was 3.77% (active).
On to `O=C(NC(=S)NC1CCCCC1)c1ccc(Cl)cc1`, for which the inhibition was 4.24% (active).
The same measure for `Brc1ccc2nc(N3CCCC3)sc2c1`: 4.08% (active); for `COc1ccc(-c2csc(Nc3ccccn3)n2)cc1`: 5.68% (active); for `Cc1csc(SCC(=O)Nc2sccc2C#N)n1`: 10.8% (active).
The same measure for `CC[C@]1(O)CC2CN(CCc3c([nH]c4ccccc34)[C@@](C(=O)OC)(c3cc4c(cc3OC)N(C=O)[C@H]3[C@@](O)(C(=O)OC)[C@H](OC(C)=O)[C@]5(CC)C=CCN6CC[C@]43[C@@H]65)C2)C1` (some centres not stated): -7.3% (inactive); for `O=c1c2c(nc3cc(-c4cccc(Cl)c4)[nH]n13)CCCC2`: 5.64% (active).

The values above are taken from PubChem BioAssay AID652136 (The Scripps Research Institute Molecular Screening Center, 2013).
